PubChem BioAssay (NCI)
The panel holds about 83,000 compounds, 20% with a hit somewhere; the sample as a whole holds those more often.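 Cell lines were cultured in 96-well plates, exposed to a single compound concentration, and assessed for percent growth 48 hours later.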 The source made the active and inactive calls. How the source made its calls: active means growth percent below 10; inactive means the rest.

These compounds were tested on HCT-116 colon (assay: NCI-60 one-dose screen, 48 h (100 = growth as untreated, 0 = no growth, -100 = all killed)). Settings: 10 µM unless noted.

Compound | growth
COc1ccc(C2=Nc3c(N)ncnc3NC(c3cccc(Nc4ccnc5cc(C(F)(F)F)ccc45)c3)C2)cc1 (stereo not given) | 40% (inactive)
Clc1ccc(-c2cn3ccsc3n2)c(Cl)c1Cl | 91.7% (inactive)
CCSC1=CC(=O)c2ccccc2C1=O | 2.56% (active)
Fc1ccc2c(c1)c(-c1nc(-c3c[nH]c4ncccc34)cs1)cn2CCCN1CCOCC1 | 40.4% (inactive)
C[Se]C(=O)CC1=C2C=C(F)C=CC2/C(=C\c2ccc(S(C)=O)cc2)C1C (stereo not given) | 7.49% (active)
COc1cc(N2C(=O)[C@H](c3ccccc3)C2c2ccc(SC)cc2)cc(OC)c1OC (stereo not given in full) | 0.933% (active)
Cc1ccc(/C=C2\CN(C(=O)C(Cl)Cl)C/C(=C\c3ccc(C)cc3)C2=O)cc1 | -84.6% (active)
CCCCCCC(CCCC)COC(=O)c1ccc(Cl)cc1 (stereo not given) | 104% (inactive)
Cc1ccc2nc(Cl)c(Cn3nnnc3SCc3ccccc3)cc2c1 | 89.5% (inactive)
O=C(O)c1cn(C2CC2)c2cc(N3CCN(C(=O)N/N=C/c4ccccc4)CC3)c(F)cc2c1=O | 108% (inactive)
CC12CCC(/C(=C/NNc3ccc([N+](=O)[O-])cc3[N+](=O)[O-])C1=O)C2(C)C (stereo not given) | 50.7% (inactive)
CCOC(=O)Cn1c(=O)c2c3ccccc3n(C)c2n2nnc(-c3ccccc3)c12 | 65% (inactive)
COc1cc(C#Cc2ccc(=O)oc2C#Cc2ccccc2)cc(OC)c1OC | -32.2% (active)
COc1ccc(C/C(C)=C(/c2ccc(OCCN3CCCCCC3)cc2)c2ccc(OC(=O)NCc3ccccc3)cc2)cc1 | 64.7% (inactive)
Cc1c2cc[nH]c(=O)c2c(C)c2c1[nH]c1ccc(OC(=O)c3ccccc3)cc12 | 22.7% (inactive)
Clc1nccc2c(-c3csc(-c4c[nH]c5ccccc45)n3)c[nH]c12 | 39.7% (inactive)
Cc1cccc(-n2c(C)nc3ccc(N4CCCNC4=O)cc3c2=O)c1 | 102% (inactive)
Cc1nn(-c2ccccc2)c(N2CCCCC2)c1/C=N/NC(=O)Cn1c(=O)sc2ccccc21 | 77.1% (inactive)
C#CCOc1cccc(-c2ncc3cc(NC(=O)CCl)ccc3n2)c1 | -26.9% (active)
C=CCOC(=O)C1=C(C)NC(=O)NC1c1c(Cl)n(C)c2ccccc12 (stereo not given) | 93.4% (inactive)

Compound | growth
Cc1ccc(C(=O)c2ccc(CC(=O)N/N=C/c3ccc(O)cc3O)n2C)cc1 | 34.9% (inactive)
COc1cc(C(=O)/C=C/c2c(-c3cccs3)nc3ccccn23)cc(OC)c1OC | -5.59% (active)
CC(/C=C1\SC(=S)N(CC(=O)NC(Cc2c[nH]c3ccccc23)C(=O)O)C1=O)=C\c1ccccc1 (stereo not given) | 112% (inactive)
CC(C)[C@@]12C[C@@H](OC(=O)COC(=O)c3ccccc3)[C@@](C)(O1)[C@@H]1CC[C@@H](C)[C@H]1[C@@H]2OC(=O)/C=C/c1ccccc1 | 83.6% (inactive)
COc1ccc2c(c1)c(-c1nonc1-c1cn(C)c3ccc(OC)cc13)cn2C | 19.2% (inactive)
O=C(Cn1nnc2ccccc21)Nc1ccc(-c2nc3ccccc3s2)cc1 | 97.4% (inactive)
CC(=O)c1c(Nc2ccc(F)c(F)c2F)[nH]c2c(F)cc(F)cc2c1=O | 3.09% (active)
CC/C=C1/C(=O)C=C[C@@H]1C/C=C\CCCC(=O)OC | -59.6% (active)
O=C(CCCCCCN1CC(=O)N2[C@@H](C3CCCCC3)c3[nH]c4ccccc4c3C[C@H]2C1=O)NO | 27% (inactive)
COc1cc(C(=O)c2c(-c3ccccc3)oc3c(OC)cccc23)cc(OC)c1O | 10.2% (inactive)
O=C1NC(=C(Cl)Cl)/C(=N/S(=O)(=O)N2CCCCC2)N1 | 6.37% (active)
COc1ccc(C2=CN3CC=CCC3CC2=O)cc1 (stereo not given) | 93.1% (inactive)
CCN(CC)c1ccc(/C=N/NC(=O)c2ccc(Nc3ccnc(C(F)(F)F)c3)cc2)c(O)c1 | 23.6% (inactive)
S=c1[nH]c2cc(Cl)ccc2o1 | 91.1% (inactive)
NC(=S)N/N=C/c1cn(-c2ccccc2)nc1-c1cc2ccccc2oc1=O | 27.2% (inactive)
COc1ncc2cc1NS(=O)(=O)c1cccc(c1)C(=O)NCC1=CC=C(S1)c1ncnc3c1SC2=C3C | -31.8% (active)
CN(C)c1ccc(-c2cc(-c3ccc(Nc4nc(Nc5ccc(Cl)cc5)nc(Nc5ccc(Cl)cc5)n4)cc3)nc(N)c2C#N)cc1 | 60.5% (inactive)
Cc1ccc(N=Nc2c(N)nn(-c3ccccc3)c2N)cc1 | 15.6% (inactive)
CCN1C(=O)N(CC)C2C1NN=C1SCC(=O)N12 (stereo not given) | 9.44% (active)
COP(=O)(OC)c1nnn(-c2cccc([N+](=O)[O-])c2)c1C | 105% (inactive)
